Reference: PubChem BioAssay (NCATS)
Several values for one entry are separate records, joined by “and”; a condition that tells them apart may be missing. Equal entries are not always repeated. Values without a mark were called inactive. Results filed as inconclusive are left out. A call without a number means that no potency is given here. Activity calls are given as the source filed them. Calls come from the whole dose curve; as a rule, active = well fitted curve in the direction sought with a large enough effect; inconclusive = small, poorly fitted or top-dose-only effect, or another doubt; inactive = no such curve, though single readings can be large; an effect the other way counts as inactive or inconclusive.

Columns and labels:
[1] = target: Arylsulfatase A (Homo sapiens) (UniProt P15289); test: qHTS screen for enhancers of Arylsulfatase A (ASA1): LOPAC Validation Assay (AID 720538); note: potency is the fitted concentration of half-maximal effect
Chain of Arylsulfatase A (Homo sapiens) (P15289 whole entry, looked up): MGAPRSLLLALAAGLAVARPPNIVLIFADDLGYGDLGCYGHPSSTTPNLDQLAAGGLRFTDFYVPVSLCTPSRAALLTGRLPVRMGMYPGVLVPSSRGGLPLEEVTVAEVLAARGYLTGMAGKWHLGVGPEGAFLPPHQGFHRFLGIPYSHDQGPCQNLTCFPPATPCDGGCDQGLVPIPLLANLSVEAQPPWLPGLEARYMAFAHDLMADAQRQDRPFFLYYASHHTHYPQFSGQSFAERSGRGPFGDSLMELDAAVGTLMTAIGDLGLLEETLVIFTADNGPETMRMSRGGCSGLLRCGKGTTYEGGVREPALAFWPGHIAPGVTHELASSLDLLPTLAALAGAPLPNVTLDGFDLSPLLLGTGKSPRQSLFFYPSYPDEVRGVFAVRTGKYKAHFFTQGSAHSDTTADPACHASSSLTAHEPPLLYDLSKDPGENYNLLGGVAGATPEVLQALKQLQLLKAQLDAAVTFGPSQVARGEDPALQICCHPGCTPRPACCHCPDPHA
How it was run: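 First, ASA-I179S fibroblasts from an MLD patient adhered for 6 hrs. Next, compounds were added for 48h. Then pNCS substrate (0.5mM final) with lysis buffer reacted 14h at room temperature before NaOH stop and fluorescence measurement.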

[2] = qHTS for compounds that reverse cellular toxicity of Amyloid beta (A-beta) peptide in yeast: LOPAC Validation Assay (AID 720559); conditions: Potency: rescue of growth toxicity
How it was run: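 Activity is expressed relative to DMSO and an equimolar ferric chloride/clioquinol mix. Compounds were pinned into medium with A-beta-expressing yeast, grown 48 hr at 30 C, then read by absorbance at 600 nm.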

[3] = qHTS for Activators of Parkin Expression: LOPAC Validation Assay (NLuc Reporter) (AID 720572)
How it was run: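 Neuronal cells with a Parkin promoter-driven FLuc/NLuc coincidence reporter were treated 24 h at 37 C in 7-point dose response (LOPAC). NLuc luminescence read after FLuc; signals normalized to DMSO and positive control (100%).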

[4] = qHTS for Activators of Parkin Expression: LOPAC Validation Assay (FLuc Reporter) (AID 720573)
How it was run: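 A neuronal cell line harbouring FLuc and NLuc reporters behind the Parkin promoter was exposed to compounds for 24 h. Firefly luciferase signal, measured after 10 min with detection reagent, was scaled to DMSO and positive-control wells.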

[5] = target: T1, Hexokinase-4 (Homo sapiens) + Glucokinase regulatory protein (Homo sapiens) (UniProt P35557+Q14397); test: qHTS assay for inhibitors of recombinant human GCK-GKRP interaction: Diaphorase-coupled assay (AID 743205)
T1 sequence (P35557 whole entry, looked up): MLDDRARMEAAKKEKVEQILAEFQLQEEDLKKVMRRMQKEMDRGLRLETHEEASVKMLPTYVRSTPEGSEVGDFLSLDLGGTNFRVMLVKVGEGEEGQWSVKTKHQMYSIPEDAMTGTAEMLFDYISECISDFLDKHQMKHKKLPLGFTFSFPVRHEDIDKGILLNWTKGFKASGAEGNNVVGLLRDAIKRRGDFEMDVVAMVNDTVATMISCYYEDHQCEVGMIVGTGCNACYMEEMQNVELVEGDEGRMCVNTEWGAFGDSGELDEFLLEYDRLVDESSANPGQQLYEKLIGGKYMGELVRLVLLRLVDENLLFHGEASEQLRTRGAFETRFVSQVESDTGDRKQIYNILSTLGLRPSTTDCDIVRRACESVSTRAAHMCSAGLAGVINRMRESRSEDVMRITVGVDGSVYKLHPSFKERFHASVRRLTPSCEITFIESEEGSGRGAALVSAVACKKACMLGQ
T1 sequence (Q14397 whole entry, looked up): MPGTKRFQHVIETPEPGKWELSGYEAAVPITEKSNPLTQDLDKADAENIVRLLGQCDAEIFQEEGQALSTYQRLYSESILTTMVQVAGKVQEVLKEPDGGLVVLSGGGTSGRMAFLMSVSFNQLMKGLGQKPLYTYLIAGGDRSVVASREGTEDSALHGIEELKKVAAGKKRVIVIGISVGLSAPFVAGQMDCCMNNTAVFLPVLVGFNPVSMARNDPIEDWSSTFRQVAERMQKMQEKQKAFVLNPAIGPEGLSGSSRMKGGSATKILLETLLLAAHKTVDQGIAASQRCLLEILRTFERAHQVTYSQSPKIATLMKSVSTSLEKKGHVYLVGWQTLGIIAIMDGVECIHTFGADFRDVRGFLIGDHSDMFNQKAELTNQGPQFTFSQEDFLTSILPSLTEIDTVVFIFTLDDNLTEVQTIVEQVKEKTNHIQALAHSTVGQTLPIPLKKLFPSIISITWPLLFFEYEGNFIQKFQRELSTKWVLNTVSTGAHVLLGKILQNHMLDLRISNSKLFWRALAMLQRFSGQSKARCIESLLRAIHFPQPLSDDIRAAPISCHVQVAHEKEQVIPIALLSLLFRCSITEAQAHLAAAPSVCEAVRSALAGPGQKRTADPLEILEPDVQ
How it was run: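 Inhibitors of the GCK–GKRP complex relieve GKRP suppression of GCK, detected through a G6PDH–diaphorase cascade reducing resazurin. Human GST-GCK and FLAG-GKRP are used at 10 nM with 5 mM glucose and 0.4 mM ATP.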

[6] = target: T1, Hexokinase-4 (Homo sapiens) + Glucokinase regulatory protein (Homo sapiens); test: qHTS assay for inhibitors of recombinant human GCK-GKRP interaction: ADP-Glo assay (AID 743206)
How it was run: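 GST-GCK and FLAG-GKRP (15 nM each in the dispensed mix, with 2 uM S6P) react with 0.4 mM ATP and 5 mM glucose (final) in Hepes pH 7.6 for 60 min at room temperature. ADP is measured by ADP-Glo luminescence.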

[7] = target: T1, Hexokinase-4 (Homo sapiens) + Glucokinase regulatory protein (Homo sapiens); test: qHTS assay for inhibitors of recombinant human GCK-GKRP interaction: HTRF assay (AID 743207)
How it was run: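 Steps: dispense GCK–GKRP complex (5 nM each, GST- and FLAG-tagged) with 2 uM S6P; pin in compounds; add XL665/Eu-cryptate-labelled antibodies; incubate 60 min at room temperature; read time-resolved FRET at 665 and 615 nm.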

[8] = qHTS Assay for Identifying Gametocytocidal Compounds (AID 743244);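 note: actives lower the fluorescent signal which means gametocytes are killed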; conditions: P. falciparum 3D7 stage III-V gametocytes, alamarBlue, 72 h; max response: active compounds read low
How it was run: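 Viability read-out was resazurin reduction (alamarBlue, 24 h) measured at Ex 525/Em 598 nm. Beforehand, late-stage (III-V) 3D7 P. falciparum gametocytes at 20,000 cells/well were incubated with compound 72 h at 37C under 5% CO2.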

Row | Structure (SMILES) | Potency [1] | Potency [2] | Potency [3] | Potency [4] | outcome [5] | Potency [6] | Potency [7] | max response [8]
1 | Cc1ccccc1CNc1ncnc2c1ncn2C1OC(CO)C(O)C1O (stereo not given) | inactive | inactive | inactive | inactive | inactive | inactive | inactive | 21.1%
2 | O=c1[nH]c2cc(C(F)(F)F)ccc2n1-c1cc(C(F)(F)F)ccc1O | inactive | inactive | inactive | inactive | inactive | inactive |  | 
3 | NCCSSCCN | inactive | inactive | inactive | inactive | inactive | inactive | inactive | 3.62%
4 | O=P(O)(O)C(Cl)(Cl)P(=O)(O)O | inactive | inactive | inactive | inactive | inactive | inactive | inactive | 
5 | C[N+](C)(C)CC(=O)[O-] | inactive | inactive | inactive | inactive | inactive | inactive | inactive | 
6 | COc1ccccc1N1CCN(CCN(C(=O)c2ccc(I)cc2)c2ccccn2)CC1 | inactive | inactive | inactive | inactive | inactive | inactive | inactive | 4.76%
7 | Brc1c(Br)c(Br)c2n[nH]nc2c1Br | inactive | inactive | inactive | inactive | inactive | inactive | inactive | 10.7%
8 | Cc1cc2c(cc1Cl)N(C(=O)Nc1ccc(Oc3cccnc3C)nc1)CC2 | inactive | inactive | inactive | inactive | inactive | inactive | inactive | 
9 | COc1ccc2c(c1)CCC1C2CC[C@@]2(C)C1CC[C@@H]2NCCCCCCN1C(=O)CCC1=O (stereo not given in full) | inactive | inactive | inactive | inactive | inactive | inactive | inactive | 
10 | O=S(=O)(c1cccc2c(I)cccc12)N1CCCNCC1 | inactive | inactive | inactive | inactive | inactive | inactive |  | 
11 | Clc1ccc(N2CCN(Cc3c[nH]c4ncccc34)CC2)cc1 | inactive | inactive | inactive | inactive | inactive | inactive | inactive | 
12 | OC[C@H]1O[C@@H](n2cnc3c(NC4CCCC4)ncnc32)[C@H](O)[C@@H]1O | inactive | inactive | inactive | inactive | inactive | inactive | inactive | -3.53%
13 | CCN1/C(=C/C(C)=O)Sc2ccc(OC)cc21 | inactive | inactive | inactive | inactive | inactive | inactive | inactive | 22.2%
14 | CC1(C)CCC=[N+]1[O-] | inactive | inactive | inactive | inactive | inactive | inactive | inactive | 7.42%
15 | O=C(O)/C=C/C(O)c1ccc(Cl)cc1 (stereo not given) | inactive | inactive | inactive | inactive | inactive | inactive | inactive | -3.84% and 16.6%
16 | S=C(S)OC1CC2CC1C1CCCC21 (stereo not given) | inactive | inactive | inactive | inactive | inactive | inactive | inactive | 22.6%
17 | O=c1[nH]c2cc([N+](=O)[O-])c([N+](=O)[O-])cc2[nH]c1=O | 8.49 µM (active) | inactive | inactive | inactive | inactive | inactive | inactive | 23.7%
18 | CN1C2CC(OC(=O)[C@H](CO)c3ccccc3)CC1C1OC12 (stereo not given in full) | inactive | inactive | inactive | inactive | inactive | inactive | inactive | 21.9%
19 | CCCCCCCCCCCCCCCCCC(=O)NCC(COP(=O)([O-])OCC[N+](C)(C)C)OCC (stereo not given) | inactive | inactive | inactive | inactive | inactive | inactive | inactive | 4.32%
20 | CO/N=C(\C(=O)N[C@@H]1C(=O)N2C(C(=O)O)=C(COC(C)=O)CS[C@H]12)c1csc(N)n1 | inactive | inactive | inactive | inactive | inactive | inactive | inactive | 5.62%
21 | OCC1O[C@H](O)C(Cl)C(O)C1O (stereo not given in full) | inactive | inactive | inactive | inactive | inactive | inactive | inactive | 14.4%
22 | C[N+](C)(C)CCOP(=O)(O)OP(=O)([O-])OC[C@H]1O[C@@H](n2ccc(N)nc2=O)[C@H](O)[C@@H]1O | inactive | inactive | inactive | inactive | inactive | inactive | inactive | 1.57% and 1.8% and 27.7%
23 | NCCNC(=O)c1ncsc1-c1cccc(F)c1 | inactive | inactive | inactive | inactive | inactive | inactive | inactive | 3.56%
